{"source": "ChEMBL document CHEMBL1201862", "about": "“PubChem BioAssay data set” (2004)", "note": "The campaign covered roughly 220,000 compounds. About 10 (0.005%) were called active. The rule behind the calls is not given here. Only a selection was taken, and actives are over-represented in it overall.", "data": [{"experiment": "compounds boosting herpes simplex virus growth – fold increase, host cell viability (AID 1956)", "assay_type": "functional", "values": [{"smiles": "N#C/C(=C/c1ccc(N2CCOCC2)o1)C(=O)NC1CCCCC1", "Conc @ Max Fold Incr": "25 µM (active)"}]}]}
